# Sampled rows, rich in hits. Any-hit rate of the full collection: about 1.1%.
# LmPK inh: blocks Leishmania mexicana pyruvate kinase activity. Q27686. purified LmPK, Kinase-Glo ATP luminescence, 1 h. Potency, µM (top dose mostly 57.5 µM), usual class: inhibitors. actives 0.37% (n = 290,000)
# Target sequence (Q27686 whole entry, looked up): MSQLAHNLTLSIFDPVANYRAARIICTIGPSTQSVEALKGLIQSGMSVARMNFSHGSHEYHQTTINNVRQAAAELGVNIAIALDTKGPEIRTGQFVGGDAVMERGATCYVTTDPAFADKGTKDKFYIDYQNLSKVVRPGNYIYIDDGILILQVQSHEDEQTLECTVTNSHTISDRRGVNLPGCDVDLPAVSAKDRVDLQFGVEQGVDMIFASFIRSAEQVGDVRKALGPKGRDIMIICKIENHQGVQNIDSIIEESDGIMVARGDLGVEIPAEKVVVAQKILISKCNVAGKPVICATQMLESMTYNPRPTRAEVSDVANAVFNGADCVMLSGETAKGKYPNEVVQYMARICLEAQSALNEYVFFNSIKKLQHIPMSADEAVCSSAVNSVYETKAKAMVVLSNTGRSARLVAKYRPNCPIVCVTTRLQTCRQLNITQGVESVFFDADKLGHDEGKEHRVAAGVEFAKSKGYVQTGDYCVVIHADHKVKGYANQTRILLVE
#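 Kinase-Glo luminescence read after 1 h RT reaction of 0.1 nM LmPK with 0.5 mM PEP and 0.1 mM ADP. Activity scaled between uninhibited and enzyme-free controls.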
# FBPA Giardia inh: inhibitors of Giardia lamblia fructose-1,6-bisphosphate aldolase | actives 0.71% (n = 290,000) | purified Giardia FBPA | A8B2U2 | Potency, µM (series often up to 59.6 µM), most hits filed as inhibitors; note: nearly all actives have a fitted effect of over 55% in size
#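 40 nM FBPA preincubated 10 min at RT with compound (up to 57.5 uM final), then substrate plus GAPDH/TPI/NAD/arsenate coupling and diaphorase/resazurin added. Fluorescence read after 20 min at RT, 525/598 nm.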
# RE007 growth inh: less growth of the S. pombe RE007 Vpr strain | actives 0.21% (n = 360,000) | S. pombe RE007 Vpr strain, BacTiter-Glo ATP luminescence, 24 h | Potency, µM (series often up to 92.2 µM), most hits filed as inhibitors; active = well fitted falling curve with a large enough effect; inconclusive = small, poorly fitted or top-dose-only effect; inactive = no such curve, though single readings can be large or run the other way; note: nearly all actives have a fitted effect of over 50% in size
#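 Fission yeast strain RE007, carrying one chromosomally integrated HIV-1 vpr copy, was seeded at OD 0.01 in PMG+AL medium with 23 nL pinned compound. After 24 h at 30 °C and 99% humidity, viability was read by BacTiter-Glo luminescence.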
# SARS PLP yeast: SARS-CoV PLP inhibition in yeast. S. cerevisiae expressing SARS-CoV PLpro, growth rescue. Potency, µM (highest dose often 32.9 µM), hits mostly activators. actives 0.19% (n = 330,000). AID 485353; calls by dose curve; note: nearly all actives have a fitted effect of over 55% in size
# Tb PYK inh: inhibitors of Trypanosoma brucei pyruvate kinase; TbPYK enzyme, Kinase-Glo Plus ATP luminescence, 45 min; Potency, µM (top dose mostly 76.8 µM), hits mostly inhibitors; AID 624173; Q57TT1; actives 0.12% (n = 410,000); note: nearly all actives have a fitted effect of over 50% in size
#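 In this concentration-response screen, enzyme-free wells defined baseline while DMSO plates tracked drift. Each reaction combined TbPYK, substrate, compound and 130 uM ADP for 45 min at room temperature. Kinase-Glo Plus luminescence gave the signal.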
# Hits are given with their value; n = inactive; u = inconclusive; x = no result shown; ! = a repeat was not active; [ ] = another dose, or the depositor's remark. Unless noted, calls come from the whole dose curve; as a rule, active = well fitted curve in the direction sought with a large enough effect; inconclusive = small, poorly fitted or top-dose-only effect, or another doubt; inactive = no such curve, though single readings can be large; an effect the other way counts as inactive or inconclusive.
SMILES,LmPK inh,FBPA Giardia inh,RE007 growth inh,SARS PLP yeast,Tb PYK inh
COc1ccccc1-c1cc(=O)c2cc(O)ccc2o1,x,n,x,x,x
O=C1[C@@H]2CSC(c3ccc(F)cc3)N2C(=O)N1c1ccc(Cl)cc1 (stereo partly specified),x,x,x,x,n
COc1ccc2nc(-c3cccc(N)c3)[nH]c2c1,22µM,u,n,n,n
COC(=O)C1=C[C@@H](C(=O)OC)[C@@H]2C3=C(C(=O)[C@]2(C)NC(=O)c2ccccc2)[C@H](C)[C@@H]2C(=O)NC(=O)[C@@H]2[C@@H]3C1,x,n,x,x,x
Cc1ccc2c(c1)C=CC(C#N)N2C(=O)c1ccccc1 (stereo unspecified),n,n,n,11.2µM,n
COc1ccccc1N(C(C)=O)C1=C(Cl)C(=O)c2ccccc2C1=O,x,x,13µM,x,u
CC(C)NC[C@H](O)c1ccc(O)c(O)c1,x,10µM!,n[18.4 µM],x,n
O=C1CSC(=Nc2ccc(O)cc2)N1,n,n,n,n,n
c1ccc(-c2cn3c(n2)-c2ccccc2C3)cc1,5.6µM,n,u,n,u
O=C(OCn1ncc(Cl)c(Cl)c1=O)c1ccccc1Cl,n,n,45µM,n,n
CCN1C(=O)[C@H]2[C@H]3[C@H](O)[C@H](O)C/C(=N/OC[C@@H](C)[C@H](OCc4ccccc4)C(C)C)[C@@H]3CC[C@@H]2C1=O,x,n[12.9 µM],x,x,x
Cc1cc(C2=NNC(=NC3CC3)SC2)c(C)n1Cc1ccco1,n,n,n,10µM,n
O=C1c2ccccc2-c2nnc(-c3ccc(F)cc3)cc21,5.01µM,n,n,n,u
c1cncc(CNc2ncnc3ccc(-c4ccc5c(c4)OCCO5)cc23)c1,x,x,x,n,n
COC(=O)c1cc(S(=O)(=O)N2CCOCC2)c(Cl)cc1N1CCOCC1,n,n,n,n,n
COc1cccc(Cn2c(CNS(=O)(=O)c3ccc(F)c(Cl)c3)nc3cccnc32)c1,x,x,x,x,n
O=C(Nc1ncc([N+](=O)[O-])s1)c1cccs1,14.1µM,n,28.2µM,n,u
CC(C)=CCC/C(C)=C\CC/C(C)=C\CC/C(C)=C\CC1=C(C)C(=O)c2ccccc2C1=O,x,x,x,x,n
COc1cccc(-c2nc(CS(=O)(=O)CC(=O)NCCc3ccc(Cl)cc3)c(C)o2)c1,x,x,x,x,n
O=C(/C=C/c1ccc(Br)o1)NCc1ccccc1,n,n,n,n,u
O=C(C#Cc1ccccc1)c1ccco1,n,n,8.91µM,n,n
S=c1[nH]nc(-c2ccc(Br)cc2)n1-c1ccc2c(c1)OCCO2,u,n,n,n,u
c1ccc2c(c1)nnn1c3ccccc3nc21,10µM,n,x,n,x
O=S(c1ccccc1O)S(=O)c1ccccc1O (stereo unspecified),x,x,35µM,x,4.5µM
N#CC(C#N)=c1ccc2c(c1)N1C3=C(CCCC3)CC3CCCCC31N=2 (stereo unspecified),18µM,n,n,n,u
SMILES,LmPK inh,FBPA Giardia inh,RE007 growth inh,SARS PLP yeast,Tb PYK inh
CC(C)OC(=O)c1c(NC(=O)C2c3ccccc3Oc3ccccc32)sc2c1CCCC2,x,x,x,x,n
O=C1c2ccccc2-c2onc3ccc(NCc4ccco4)c1c23,n,u,28µM,n,n
CCCC(=O)NC1=C(Cl)C(=O)c2ccccc2C1=O,x,x,7.1µM,x,u
Cc1ccc(-n2c(-c3cccc(C)c3)n[nH]c2=S)cc1,8.91µM,n,n,u,2.82µM
CC(O)C1C=CC=CC(=O)OC2CC3OC4C5OC5(C)CCC4(COC(=O)C4OC4(C)C(O)CO1)C2(C)C31CO1 (stereo unspecified),x,x,n,x,n
O=C(CSc1ccccc1)N1CCc2c([nH]c3ccccc23)C1c1ccc(Cl)cc1 (stereo unspecified),x,x,x,x,n
O=C(CCCCCn1c(=O)[nH]c2ccccc2c1=O)NCc1ccccc1,x,x,x,x,n
CCN(CC(=O)Nc1c(F)cccc1F)C(=O)c1ccc2c(c1)NC(=O)C(C)S2 (stereo unspecified),x,x,n,n,n
CCCNC(=O)c1nnsc1S(=O)(=O)c1ccc(Cl)cc1,n,n,11.2µM,n,n
CC(C)(C)c1ccc(S(=O)(=O)NC(Cc2ccccc2)C(=O)O)cc1 (stereo unspecified),n,u,n,n,n
Cc1ccc([N+](=O)[O-])c(-c2n[nH]c(=S)n2-c2cccc(Cl)c2)c1,17.8µM,n,n,n,3.16µM
Cc1ccc(C(=O)Nc2cc3ccccc3oc2=O)cc1,12.6µM,n,n,n,u
Oc1ccc(-c2n[nH]c(=S)n2-c2ccc3c(c2)OCCO3)c(O)c1,u,n,x,n,2.82µM
Cc1cccc(-n2c(C)n[nH]c2=S)c1,n,u,n,n,u
CC[C@]1(C(=O)OC)[C@H]2C(=O)N(C)C(=O)[C@H]2[C@H]2CN(C)C(=NC)N21,x,x,n,n,n
C[C@@H]1CCCCO[C@H](CN(C)C(=O)Nc2cccc3ccccc23)[C@@H](C)CN([C@H](C)CO)C(=O)c2cc(N(C)C)ccc2O1,x,x,n,x,11µM
CCc1ccc(NC(=O)[C@H](Cc2ccccc2)N2Cc3ccccc3C2=O)cc1,x,x,x,x,n
Cc1cccc(OCc2n[nH]c(=S)n2C2CCCCC2)c1,18µM,n,n,n,13µM
CCc1nc(-c2ccccc2)c2ccccn12,n[11.5 µM],4.46µM,n,n,n
O=C(/C=C/c1cccc(Cl)c1)c1ccc([N+](=O)[O-])o1,x,x,11µM,n,n
CCOC(=O)c1[nH]c2ccc(C)cc2c1N,12.6µM,n,n,n,n
Cc1ccc2c(CC(=O)Nc3ccc(S(=O)(=O)N4CCC(C)CC4)cc3)coc2c1,x,x,x,x,n
Cn1c(N=Nc2ccc(N3CCOCC3)cc2)[n+](C)c2ccccc21,11µM,n,18µM,n,u

# From PubChem BioAssay
